# Compound activity as filed in PubChem.
# A selection: hits, their analogues and other compounds. The true share with any hit is near 2.4%.
# WRN inhibitor = inhibitors of human WRN helicase; 0.46% of 360,000 active; WRN helicase unwinding, fluorescent forked duplex, kinetic; Potency, µM (titrated, usually from 114 µM), inactives show at the highest dose activity change, negative = inhibition, actives largely listed as inhibitors; AID 651768; Q14191; also: % is scaled to controls: 0 for no effect and ±100 for the full control effect; nearly all actives have a fitted effect of over 55% in size
#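 Kinetic fluorescence helicase assay: unwinding of a quenched forked DNA duplex (100 nM final) with 2 mM ATP final raises red fluorescence (525/598 nm). Compounds sat 15 min at room temperature with 20 nM WRN beforehand.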
# Pol kappa inh-1 = inhibitors of human DNA polymerase kappa; Q9UBT6; purified Pol kappa, fluorescent DNA synthesis assay, 10 min; Potency, µM (titrated, usually from 107 µM), for the others: at the top dose activity, negative = inhibition, usual class: inhibitors; 0.53% of 400,000 active; AID 588579; also: % is scaled to controls: 0 for no effect and ±100 for the full control effect
#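 Here, compound and 10 nM enzyme are combined for 15 min at room temperature; adding 50 nM substrate (final) starts DNA synthesis, tracked by fluorescence at 0 and 10 min against buffer-only wells.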
# FEN1 inh-1 = inhibitors of human flap endonuclease 1; Potency, µM (top dose mostly 114 µM), without a hit: at the top dose activity change, negative = inhibition, most hits filed as inhibitors; P39748; AID 588795; Recombinant FEN1 flap cleavage, fluorescence, 15 min; 0.35% of 390,000 active; also: % is scaled to controls: 0 for no effect and ±100 for the full control effect; nearly all actives have a fitted effect of over 65% in size
# Target sequence (P39748 whole entry, looked up): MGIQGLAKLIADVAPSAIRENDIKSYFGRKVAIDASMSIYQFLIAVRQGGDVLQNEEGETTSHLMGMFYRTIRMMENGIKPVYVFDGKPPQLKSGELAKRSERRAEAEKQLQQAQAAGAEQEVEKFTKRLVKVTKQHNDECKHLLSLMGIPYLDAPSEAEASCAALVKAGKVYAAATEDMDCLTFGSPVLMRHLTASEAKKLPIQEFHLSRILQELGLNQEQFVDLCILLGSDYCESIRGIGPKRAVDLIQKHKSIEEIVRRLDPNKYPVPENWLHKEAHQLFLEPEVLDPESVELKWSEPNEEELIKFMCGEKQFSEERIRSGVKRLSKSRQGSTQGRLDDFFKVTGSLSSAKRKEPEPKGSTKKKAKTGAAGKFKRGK
#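 Read-out was taken twice, immediately and after 15 min, following addition of 50 nM substrate to 10 nM FEN1 that had sat with test compound for 15 min at room temperature. Curves came from a four-parameter Hill model.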
# Pol eta inh-1 = DNA polymerase eta (human) inhibition. Q9Y253. recombinant Pol eta, fluorescent DNA replication assay. Potency, µM (doses to about 114 µM), for the others: top-dose activity change, negative = inhibition, most hits filed as inhibitors. 1.2% of 390,000 active; also: % is scaled to controls: 0 for no effect and ±100 for the full control effect
#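 Pol eta at 10 nM preincubated with compounds 15 min at room temperature; reaction started with fluorescent substrate (50 nM final) and read kinetically at 0 and 10 min.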
# Pol iota inh = inhibitors of human DNA polymerase iota. 1% of 390,000 active. Pol iota fluorescent replication assay, 10 min. Potency, µM (doses to about 115 µM), for the others: top-dose activity, negative = inhibition, actives largely listed as inhibitors. AID 588590
#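 Pol iota at 10 nM preincubated 15 min with compounds at room temperature; reaction started with fluorescent substrate, 50 nM final. Fluorescence read kinetically at 0 and 10 min; buffer-only wells as negative control.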
# Pol beta inh = DNA polymerase beta (human) inhibition | 1.3% of 340,000 active | Pol beta primer extension/strand displacement, fluorescence kinetic | AID 485314 | P06746 | Potency, µM (highest dose often 114 µM), inactives show at the highest dose activity change, negative = inhibition, hits mostly inhibitors; also: % is scaled to controls: 0 for no effect and ±100 for the full control effect
#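 Homogeneous kinetic assay of primer extension and strand displacement by 10 nM Pol beta, preincubated 15 min at room temperature with compound before 50 nM substrate (final) was added. Read at 0 and 10 min; four-parameter Hill fit.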
# Pol kappa inh-2 = Pol kappa (human) inhibition, cherry-pick confirmation | purified Pol-kappa, fluorescent strand-displacement substrate | 76% of 920 active | shares compounds with Pol eta inh-1 | Potency, µM, actives largely listed as inhibitors
# Pol eta inh-2 = Pol eta (human) inhibition, cherry-pick confirmation; shares compounds with Pol eta inh-1; Pol eta primer extension, TAMRA/BHQ fluorescence, 10 min; Potency, µM, usual class: inhibitors; 64% of 2,600 active; AID 720502
# FEN1 inh-2 = confirmation of human FEN1 inhibitors. FEN1 flap cleavage, TAMRA/BHQ2 fluorogenic DNA substrate. Potency, µM, hits mostly inhibitors. shares compounds with FEN1 inh-1. AID 720498. 79% of 880 active; also: nearly all actives have a fitted effect of over 60% in size
# Starred values were filed as active, the others as inactive; ? = inconclusive; . = no result shown; [ ] = remark or other dose. Calls follow the shape of the dose curve; as a rule, active = well fitted curve in the direction sought with a large enough effect; inconclusive = small, poorly fitted or top-dose-only effect, or another doubt; inactive = no such curve, though single readings can be large; an effect the other way counts as inactive or inconclusive. Potency is read from the fitted curve at half-maximal effect.
SMILES,WRN inhibitor,Pol kappa inh-1,FEN1 inh-1,Pol eta inh-1,Pol iota inh,Pol beta inh,Pol eta inh-2,FEN1 inh-2,others
O=C(/C=C/c1ccc(NC(=O)c2ccccc2-c2ccccc2C(=O)O)cc1)c1ccccc1,?,-25%,-2%,11µM*,?,-25%,30*,.,
COC(=O)c1c(NC(=O)COC(=O)c2ccccc2O)sc2c1CCCCC2,2%[57.1 µM],1%,6%,-4%,92%,-7%,.,.,
COc1ccc(C(=O)OCC(=O)NC(C)(C)C)cc1[N+](=O)[O-],0%,1%,-1%,-9%,-19%,-2%,.,.,
COc1ccc(CCNC(=O)C2CC(=O)N(C3CCCCC3)C2)cc1OC (centres undefined),4%[57.1 µM],12%,-3%,-13%,2%,4%,.,.,
COc1ccc(Br)cc1[C@@H]1Nc2ccc(C(=O)O)cc2[C@@H]2C=CC[C@@H]21,.,35µM*,?,79µM*,25µM*,-22%,30*,.,
O=C1CN(C(=O)COC(=O)c2ccc([N+](=O)[O-])s2)c2ccccc2N1,-1%,-11%,?,22µM*,?,.,?,7.6*,
COc1ccc(-c2noc(-c3ccc(N4CCOCC4)c([N+](=O)[O-])c3)n2)cc1OC,.,-3%,14%,-13%,12%,2%,.,.,
O=[N+]([O-])c1ccc2c([N+](=O)[O-])ccc3c2c1CC3,0%[11.6 µM],.,.,14µM*,.,.,76*,?,
Cc1cccc(COC(=O)Nc2ccc(NC(=O)c3ccccc3Cl)cc2)c1,1%,-14%,22%,-1%,9%,-2%,.,.,
COc1ccc(OC)c(/C(O)=C/C(=O)C(=O)Nc2cc(C)cc(C)c2)c1,-10%,-11%,?,-4%,?,2%,.,43*,
COc1ccccc1CNC(=O)C(=O)NCCC1CCCCN1S(=O)(=O)c1ccc(C)cc1 (centres undefined),-15%,-6%,-2%,-20%,15%,.,.,.,
COCCCn1c(=O)/c(=C\c2ccccc2OC(C)C)s/c1=C(/C#N)C(=O)Nc1ccc(C(=O)O)cc1,?,-28%,?,?,?,1%,43*,.,
CCOC(=O)/C=C1/N(C)c2ccccc2C1(C)C,-10%,-23%,3%,0%,10%,-2%,.,.,
Cc1ccccc1N=Nc1c(O)[nH]c2ccccc12,-25%,-11%,6%,-17%,201%,.,.,.,
O=C(Nc1ccc(CN2CCOCC2)cc1)c1ccc(Cl)cc1Cl,6%,-15%,18%,4%,3%,2%,.,.,
COc1ccc(NC(=O)CN2CCN(S(=O)(=O)c3cccs3)CC2)cc1Cl,-7%,11%,-6%,-8%,20%,.,.,.,
CC(=O)c1sc2nc(CSc3nnnn3-c3ccccc3)[nH]c(=O)c2c1C,28µM*,?,79µM*,10µM*,11µM*,13µM*,67*,?,
O=C(O)CN1C(=O)/C(=C\c2cc(Br)ccc2OCc2ccc([N+](=O)[O-])cc2)SC1=S,?,71µM*,?,28µM*,40µM*,28µM*,?,85*,Pol kappa inh-2=27*
NCCCCNc1ncnc2ccc(-c3ccc4c(c3)OCO4)cc12,.,.,.,.,.,.,.,30*,
COc1ccc(Cn2ccc3nc(C)c(C(=O)NCc4ccc(OC)cc4OC)cc3c2=O)cc1,.,6%,-10%,-16%,23%,17%,.,.,
NC(=O)Cn1c(O)c(N=NC(=O)CNC(=O)/C=C/c2ccccc2)c2ccccc21,3%,-2%,15%,-29%,-19%,?,.,.,
CC(=O)N(\C=C/C=C/C=C1\Sc2ccccc2C1=O)c1ccccc1,?,25µM*,?,79µM*,?,20µM*,?,?,Pol kappa inh-2=75*
O=S(=O)(c1ccc(Cl)cc1)N1CCN(CCc2ccccc2)CC1,-1%,3%,8%,-13%,42%,36%,.,.,
COc1ccccc1N1C(=N)S/C(=C\c2ccc(-c3ccccc3C(=O)O)o2)C1=O,28µM*,50µM*,45µM*,14µM*,20µM*,79µM*,30*,?,Pol kappa inh-2=19*
Cc1ccc2nc(N3C(=O)C(O)=C(C(=O)c4ccc(C)o4)C3c3ccco3)sc2c1 (centres undefined),-5%,-36%,-17%,?,?,.,.,.,
SMILES,WRN inhibitor,Pol kappa inh-1,FEN1 inh-1,Pol eta inh-1,Pol iota inh,Pol beta inh,Pol eta inh-2,FEN1 inh-2,others
CC1CCN(C(=O)COC(=O)c2ccc([N+](=O)[O-])o2)CC1,-10%[11.6 µM],-6%,?,50µM*,50µM*,.,?,6*,
Clc1ccccc1OCc1nnc(-c2ccccc2Br)o1,-2%,-5%,-17%,1%,-1%,6%,.,.,
CCOc1cc(/C=C(\C#N)C(=O)Nc2cccc(C(=O)O)c2)ccc1OCc1ccccc1Cl,-6%,0%,?,56µM*,?,-2%,?,?,
COc1cccc(Cn2cccc(NC(=O)NCc3ccccc3)c2=O)c1,11%,-3%,17%,0%,49%,2%,.,.,
Cc1ccc(N(CC(=O)N2CCCCC2)S(=O)(=O)c2ccc(C)cc2)cc1,-2%,1%,-9%,-17%,55%,27%,.,.,
O=C(NC1CCCC(C(F)(F)F)C1)c1ccc([N+](=O)[O-])o1 (centres undefined),6%,15%,1%,-17%,24%,.,.,.,
O=C(O)c1cc(Cl)ccc1-c1ccc(/C=C/c2cc(C(F)(F)F)[nH]c(=O)n2)o1,?,?,?,50µM*,?,-30%,38*,60*,
Cc1nnc(SCC2=C(C(=O)O)N3C(=O)C(NC(=O)c4cccc(F)c4F)C3SC2)s1 (centres undefined),-7%[11.6 µM],?,-10%,32µM*,16µM*,2%,27*,.,
COc1ccc(-n2c(C)c([N+](=O)[O-])c3ccc(O)c(CN4CCCCC4)c32)cc1,-1%,-18%,-18%,-9%,-6%,2%,.,.,
COc1ccccc1C1c2c(ncn(-c3ccccc3)c2=N)Oc2ccc3ccccc3c21 (centres undefined),.,.,.,.,.,.,.,11*,
O=C(O)c1cccc(-c2ccc(/C=N/NC(=O)C3COc4ccccc4O3)o2)c1 (centres undefined),?,?,-8%,28µM*,?,20µM*,60*,.,
